The supplement of paper PMC10849652
The full data set covers some 7,900 targets. This sample favours those with a hit. About 0.6% of all pairs of compound and target were hits. Values without a mark were called inactive.

What was measured:
Experiment in all cases: log2 fold change, soluble protein after heating vs DMSO (PISA); higher = thermal stabilisation; K562 cells, 10 uM, 30 min; active = over 0.2 and 3.5 SD of the protein, either way, in both replicates (recomputed)
[1] = compound: C1COCCN1CCN2C3=CC=CC=C3N=C2NC(=O)C4=CC(=CC=C4)[N+](=O)[O-] [IRAK-1-4 Inhibitor I]
Procedure, shortened: (§1)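 Soluble protein was quantified by TMTpro 16plex LC-MS/MS after channel sums were equalised. It was obtained as the supernatant after 21,000xg for 90 min from pooled aliquots of K562 cells (2×10^6 cells/mL, 10 μM compound, 30 min) heated for 3 min across 48°C-58°C and extracted in PBS with 0.5% NP-40 at 4°C. Thermal stability values are relative to control samples and come from duplicates. They are given as log2 fold changes.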

[2] = compound: C=CC(=O)N1CCC[C@@H](n2nc(-c3ccc(Oc4ccccc4)cc3)c3c(N)ncnc32)C1 [ibrutinib]
Procedure, shortened: as §1

[3] = compound: CC(=O)c1cnc2ccc(-c3cc(Cl)c(O)c(Cl)c3)nc2c1N[C@H]1CC[C@H](CN(C)C)CC1
Procedure, shortened: as §1

[4] = compound: CC(C)(C)Cn1c(N)nc2ccc(-c3[nH]c(C(C)(C)C)nc3-c3ccc(F)cc3)nc21 [ralimetinib]
Procedure, shortened: as §1

[5] = compound: CC(C)(O)CC(=O)NCCn1ccc2ncnc(Nc3ccc(Oc4cccc(C(F)(F)F)c4)c(Cl)c3)c21
Procedure, shortened: as §1

[6] = compound: CC(C)C1=C2N=C(C=C(N2N=C1)NCC3=CC=CC=C3)NCCCCCCN
Procedure, shortened: as §1

[7] = compound: CC(C)C[C@@H](C=O)NC(=O)[C@H](CC(C)C)NC(=O)[C@H](CC(C)C)NC(=O)OCc1ccccc1
Procedure, shortened: as §1

[8] = compound: CC(C)N(C[C@H]1O[C@@H](n2cnc3c(N)ncnc32)[C@H](O)[C@@H]1O)[C@H]1C[C@@H](CCc2nc3cc(C(C)(C)C)ccc3[nH]2)C1 [pinometostat]
Procedure, shortened: as §1

[9] = compound: CC1=C(C(CC(=O)N1)C2=CC=C(C=C2)C(F)(F)F)C(=O)NC3=C(C=C4C(=C3)C=NN4)F
Procedure, shortened: as §1

[10] = compound: CC1=C(C2=C(C=C1)C(=O)C3=CC=CC=C3N2CCCN)C
Procedure, shortened: as §1

[11] = compound: CC1=C(C=C(C=C1)NC(=O)C2=CC(=CC=C2)C(C)(C)C#N)NC3=CC4=C(C=C3)N=CN(C4=O)C
Procedure, shortened: as §1

[12] = compound: CC1=C(C=C(C=C1)NC(=O)C2=CC(=CC=C2)N(C)C)NC(=O)C3=CC=C(C=C3)O
Procedure, shortened: as §1

[13] = compound: CC1=CC=C(C=C1)SC2=C3C=C(SC3=CN=C2)C(=O)N
Procedure, shortened: as §1

[14] = compound: CC1=NC(=CC=C1)C2=C(N=C(N2)C(C)(C)C)C3=CC4=NC=CN=C4C=C3
Procedure, shortened: as §1

[15] = compound: CCCCN(Cc1ccc(C(=O)NO)cc1)C(=O)Nc1ccccc1 [Nexturastat A]
Procedure, shortened: as §1

[16] = compound: CCCS(=O)(=O)Nc1ccc(F)c(C(=O)c2c[nH]c3ncc(-c4ccc(Cl)cc4)cc23)c1F [vemurafenib]
Procedure, shortened: as §1

[17] = compound: CCCS(=O)(=O)Nc1ccc(F)c(C(=O)c2c[nH]c3ncc(Cl)cc23)c1F
Procedure, shortened: as §1

[18] = compound: CCCc1cc(C)[nH]c(=O)c1CNC(=O)c1cc(-c2ccnc(N3CCN(C)CC3)c2)cc2c1cnn2C(C)C
Procedure, shortened: as §1

[19] = compound: CCN(CC)Cc1ccc2cc(COC(=O)Nc3ccc(C(=O)NO)cc3)ccc2c1 [givinostat]
Procedure, shortened: as §1

[20] = compound: CCN(CCCOc1ccc2c(Nc3cc(CC(=O)Nc4cccc(F)c4)[nH]n3)ncnc2c1)CCOP(=O)(O)O [barasertib]
Procedure, shortened: as §1

Sequence of UniProt Q9Y673 (Q9Y673 whole entry, looked up): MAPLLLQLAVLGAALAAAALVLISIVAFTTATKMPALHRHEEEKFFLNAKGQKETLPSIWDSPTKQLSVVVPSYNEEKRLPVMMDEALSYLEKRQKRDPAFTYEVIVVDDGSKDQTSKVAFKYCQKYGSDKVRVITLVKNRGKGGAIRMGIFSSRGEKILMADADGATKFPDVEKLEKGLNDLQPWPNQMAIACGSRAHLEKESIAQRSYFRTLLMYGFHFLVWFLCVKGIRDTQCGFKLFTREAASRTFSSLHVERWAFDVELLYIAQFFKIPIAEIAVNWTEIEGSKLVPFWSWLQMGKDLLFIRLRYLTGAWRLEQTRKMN
Sequence of UniProt Q9Y6E2 (Q9Y6E2 whole entry, looked up): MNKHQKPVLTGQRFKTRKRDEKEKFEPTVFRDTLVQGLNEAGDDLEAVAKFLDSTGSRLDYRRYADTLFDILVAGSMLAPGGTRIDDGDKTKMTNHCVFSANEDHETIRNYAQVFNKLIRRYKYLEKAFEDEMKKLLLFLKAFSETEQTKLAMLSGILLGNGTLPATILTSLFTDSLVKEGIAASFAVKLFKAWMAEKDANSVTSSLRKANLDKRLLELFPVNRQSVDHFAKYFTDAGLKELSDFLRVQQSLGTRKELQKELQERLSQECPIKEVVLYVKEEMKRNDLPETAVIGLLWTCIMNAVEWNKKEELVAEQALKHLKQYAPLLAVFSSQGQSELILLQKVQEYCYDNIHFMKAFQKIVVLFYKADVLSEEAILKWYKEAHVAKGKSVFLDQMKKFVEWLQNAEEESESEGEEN
Sequence of UniProt Q5JTZ9 (Q5JTZ9 whole entry, looked up): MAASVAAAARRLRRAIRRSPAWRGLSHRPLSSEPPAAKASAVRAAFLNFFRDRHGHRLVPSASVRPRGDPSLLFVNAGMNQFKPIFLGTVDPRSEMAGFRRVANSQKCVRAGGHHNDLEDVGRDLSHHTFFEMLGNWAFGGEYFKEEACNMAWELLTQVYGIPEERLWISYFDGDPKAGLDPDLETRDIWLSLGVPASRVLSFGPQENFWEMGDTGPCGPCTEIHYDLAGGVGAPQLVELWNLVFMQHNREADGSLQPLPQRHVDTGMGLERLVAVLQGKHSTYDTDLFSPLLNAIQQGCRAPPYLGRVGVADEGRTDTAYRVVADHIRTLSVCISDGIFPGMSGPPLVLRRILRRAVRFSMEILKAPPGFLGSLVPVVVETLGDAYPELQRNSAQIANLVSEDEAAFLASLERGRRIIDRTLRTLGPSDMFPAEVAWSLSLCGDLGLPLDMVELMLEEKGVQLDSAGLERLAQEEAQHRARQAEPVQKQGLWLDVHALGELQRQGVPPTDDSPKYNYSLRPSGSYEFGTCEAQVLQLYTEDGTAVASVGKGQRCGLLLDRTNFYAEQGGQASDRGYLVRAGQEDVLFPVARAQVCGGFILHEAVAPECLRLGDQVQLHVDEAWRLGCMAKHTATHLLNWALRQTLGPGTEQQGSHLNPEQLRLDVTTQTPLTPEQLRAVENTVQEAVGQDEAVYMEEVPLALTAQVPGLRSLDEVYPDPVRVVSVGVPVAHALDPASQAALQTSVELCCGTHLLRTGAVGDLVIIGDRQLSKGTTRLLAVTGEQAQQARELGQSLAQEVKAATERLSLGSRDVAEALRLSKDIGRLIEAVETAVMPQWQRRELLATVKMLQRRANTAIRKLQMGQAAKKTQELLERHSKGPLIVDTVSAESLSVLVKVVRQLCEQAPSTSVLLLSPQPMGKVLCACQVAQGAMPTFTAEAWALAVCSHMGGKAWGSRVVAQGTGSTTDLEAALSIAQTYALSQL
Sequence of UniProt O00116 (O00116 whole entry, looked up): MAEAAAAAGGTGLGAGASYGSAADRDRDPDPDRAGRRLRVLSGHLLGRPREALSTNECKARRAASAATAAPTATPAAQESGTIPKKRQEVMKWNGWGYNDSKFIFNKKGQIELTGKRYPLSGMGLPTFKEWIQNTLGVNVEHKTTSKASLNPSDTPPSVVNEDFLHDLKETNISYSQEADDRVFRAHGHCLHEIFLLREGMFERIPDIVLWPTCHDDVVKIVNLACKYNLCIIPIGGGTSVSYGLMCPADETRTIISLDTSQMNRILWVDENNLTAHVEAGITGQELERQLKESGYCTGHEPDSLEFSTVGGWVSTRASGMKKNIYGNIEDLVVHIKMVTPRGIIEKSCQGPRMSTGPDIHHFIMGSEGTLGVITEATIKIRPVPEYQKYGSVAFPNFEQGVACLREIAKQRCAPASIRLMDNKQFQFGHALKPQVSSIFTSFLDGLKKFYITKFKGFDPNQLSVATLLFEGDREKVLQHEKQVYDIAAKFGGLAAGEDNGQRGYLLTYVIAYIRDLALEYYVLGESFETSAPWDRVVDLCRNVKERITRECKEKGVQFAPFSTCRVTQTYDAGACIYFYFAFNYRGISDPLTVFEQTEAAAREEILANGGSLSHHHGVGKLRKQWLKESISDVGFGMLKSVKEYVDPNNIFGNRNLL
Sequence of UniProt Q13795 (Q13795 whole entry, looked up): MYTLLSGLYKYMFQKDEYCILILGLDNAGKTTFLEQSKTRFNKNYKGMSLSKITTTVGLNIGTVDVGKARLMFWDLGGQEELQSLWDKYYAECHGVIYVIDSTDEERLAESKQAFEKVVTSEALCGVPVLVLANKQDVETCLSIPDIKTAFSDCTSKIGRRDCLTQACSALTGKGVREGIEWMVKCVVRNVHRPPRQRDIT
Sequence of UniProt Q8TDN6 (Q8TDN6 whole entry, looked up): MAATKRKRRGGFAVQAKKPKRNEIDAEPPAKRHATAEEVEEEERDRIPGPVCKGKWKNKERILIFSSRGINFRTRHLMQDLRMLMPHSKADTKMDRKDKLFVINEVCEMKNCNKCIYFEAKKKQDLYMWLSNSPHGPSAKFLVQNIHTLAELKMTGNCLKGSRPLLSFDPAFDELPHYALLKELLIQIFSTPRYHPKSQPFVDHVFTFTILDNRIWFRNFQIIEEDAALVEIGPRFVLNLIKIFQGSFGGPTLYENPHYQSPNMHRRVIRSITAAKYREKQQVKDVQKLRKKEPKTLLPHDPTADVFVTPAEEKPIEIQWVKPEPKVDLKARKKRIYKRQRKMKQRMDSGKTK
Sequence of UniProt O15440 (O15440 whole entry, looked up): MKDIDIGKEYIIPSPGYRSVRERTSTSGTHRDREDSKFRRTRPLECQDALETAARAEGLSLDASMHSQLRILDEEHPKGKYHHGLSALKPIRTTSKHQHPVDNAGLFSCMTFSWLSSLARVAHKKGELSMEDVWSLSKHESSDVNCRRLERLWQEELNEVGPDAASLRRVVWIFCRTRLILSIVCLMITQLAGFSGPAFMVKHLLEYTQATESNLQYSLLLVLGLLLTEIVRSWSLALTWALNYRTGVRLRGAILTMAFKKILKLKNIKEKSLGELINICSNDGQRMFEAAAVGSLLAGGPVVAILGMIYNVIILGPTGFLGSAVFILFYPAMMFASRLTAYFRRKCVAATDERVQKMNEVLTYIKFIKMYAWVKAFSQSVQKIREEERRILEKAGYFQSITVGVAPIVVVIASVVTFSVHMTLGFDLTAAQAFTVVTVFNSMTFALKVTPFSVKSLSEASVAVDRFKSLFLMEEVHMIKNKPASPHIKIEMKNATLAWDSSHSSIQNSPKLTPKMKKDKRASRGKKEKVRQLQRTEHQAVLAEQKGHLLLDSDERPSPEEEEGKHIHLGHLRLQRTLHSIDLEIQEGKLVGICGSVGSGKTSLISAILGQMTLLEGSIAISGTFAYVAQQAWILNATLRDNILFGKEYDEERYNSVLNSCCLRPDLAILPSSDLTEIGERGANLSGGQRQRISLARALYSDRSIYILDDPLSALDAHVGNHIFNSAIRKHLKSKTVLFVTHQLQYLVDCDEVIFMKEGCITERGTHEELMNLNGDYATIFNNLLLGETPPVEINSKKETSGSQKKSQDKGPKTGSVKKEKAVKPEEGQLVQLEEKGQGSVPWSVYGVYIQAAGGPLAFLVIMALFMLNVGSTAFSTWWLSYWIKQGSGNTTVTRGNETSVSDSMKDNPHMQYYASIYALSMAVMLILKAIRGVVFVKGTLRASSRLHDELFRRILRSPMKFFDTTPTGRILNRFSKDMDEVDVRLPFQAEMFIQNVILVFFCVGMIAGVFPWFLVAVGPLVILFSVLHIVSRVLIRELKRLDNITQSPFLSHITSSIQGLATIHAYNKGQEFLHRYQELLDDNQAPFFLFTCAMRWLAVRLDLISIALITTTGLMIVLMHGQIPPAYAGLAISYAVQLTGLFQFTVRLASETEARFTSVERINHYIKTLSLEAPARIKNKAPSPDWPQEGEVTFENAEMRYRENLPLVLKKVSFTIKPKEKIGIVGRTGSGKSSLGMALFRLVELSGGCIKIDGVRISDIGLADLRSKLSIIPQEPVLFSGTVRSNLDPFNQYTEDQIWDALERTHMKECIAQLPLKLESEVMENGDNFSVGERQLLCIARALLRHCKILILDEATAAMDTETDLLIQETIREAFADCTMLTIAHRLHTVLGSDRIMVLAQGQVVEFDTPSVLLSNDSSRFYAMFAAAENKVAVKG
Sequence of UniProt Q9UHQ4 (Q9UHQ4 whole entry, looked up): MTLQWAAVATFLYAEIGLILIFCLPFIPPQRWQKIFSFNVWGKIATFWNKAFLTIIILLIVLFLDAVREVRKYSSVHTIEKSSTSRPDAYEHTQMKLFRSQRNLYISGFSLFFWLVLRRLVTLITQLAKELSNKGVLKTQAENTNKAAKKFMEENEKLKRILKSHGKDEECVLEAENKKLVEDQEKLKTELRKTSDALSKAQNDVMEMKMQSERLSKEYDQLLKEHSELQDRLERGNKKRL
Sequence of UniProt Q9NRZ7 (Q9NRZ7 whole entry, looked up): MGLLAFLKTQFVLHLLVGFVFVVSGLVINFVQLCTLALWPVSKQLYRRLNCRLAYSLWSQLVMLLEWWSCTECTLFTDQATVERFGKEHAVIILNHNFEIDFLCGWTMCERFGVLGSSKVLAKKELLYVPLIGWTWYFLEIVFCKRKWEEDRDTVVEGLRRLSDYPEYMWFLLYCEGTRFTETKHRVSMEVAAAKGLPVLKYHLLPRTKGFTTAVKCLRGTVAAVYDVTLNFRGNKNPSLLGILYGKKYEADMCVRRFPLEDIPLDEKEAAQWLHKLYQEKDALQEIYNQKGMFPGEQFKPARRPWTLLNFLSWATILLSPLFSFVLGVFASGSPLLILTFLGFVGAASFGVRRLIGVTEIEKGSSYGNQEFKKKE

| Target | log2 fold change [1] | log2 fold change [2] | log2 fold change [3] | log2 fold change [4] | log2 fold change [5] | log2 fold change [6] | log2 fold change [7] | log2 fold change [8] | log2 fold change [9] | log2 fold change [10] | log2 fold change [11] | log2 fold change [12] | log2 fold change [13] | log2 fold change [14] | log2 fold change [15] | log2 fold change [16] | log2 fold change [17] | log2 fold change [18] | log2 fold change [19] | log2 fold change [20] |
| --- | --- | --- | --- | --- | --- | --- | --- | --- | --- | --- | --- | --- | --- | --- | --- | --- | --- | --- | --- | --- |
| AAR2 (UniProt Q9Y312) | 0.039 | 0.02 | 0.021 | -0.002 | -0.062 | -0.012 | 0.104 | 0.024 | -0.074 | -0.035 | -0.01 | -0.026 | -0.032 | -0.035 | 0.074 | -0.018 | 0.021 | -0.105 | 0.018 | -0.023 |
| BCAP29 isoform 2 (UniProt Q9UHQ4) | 0.051 | -0.014 | 0.011 | -0.094 | 0.111 | -0.106 | 0.007 | -0.012 | 0.026 | 0.052 | -0.078 | 0.006 | 0.015 | 0.01 | -0.032 | -0.033 | -0.036 | -0.116 | -0.075 | 0.025 |
| AGPS (UniProt O00116) | 0.025 | -0.005 | -0.028 | 0.007 | -0.008 | -0.123 | -0.025 | -0.041 | -0.025 | 0.031 | 0.126 | 0.012 | 0.013 | -0.001 | -0.084 | 0.02 | 0.041 | -0.043 | -0.033 | 0.06 |
| ALG5 (UniProt Q9Y673) | 0.026 | -0.043 | -0.281 (active) | 0.009 | -0.009 | -0.004 | 0 | -0.002 | -0.057 | 0.07 | 0.039 | 0.019 | -0.001 | 0.049 | -0.055 | 0.035 | 0.059 | 0.025 | 0.01 | 0.02 |
| ABCC5 (UniProt O15440) | -0.035 | -0.082 | 0 | 0.001 | -0.121 | 0.119 | 0.046 | 0.086 | 0.038 | 0.116 | 0.107 | -0.033 | 0.035 | -0.073 | 0.007 | -0.183 | -0.031 | 0.1 | 0.028 | 0.026 |
| ARFGAP1 (UniProt Q8N6T3) | -0.008 | 0.005 | -0.013 | 0.07 | -0.012 | -0.11 | -0.017 | -0.027 | 0.02 | 0.002 | -0.053 | -0.168 | 0.107 | 0.034 | 0.038 | 0.085 | 0.124 | 0.016 | 0.029 | 0.1 |
| ARFRP1 (UniProt Q13795) | -0.083 | 0.031 | 0.02 | 0.004 | -0.041 | -0.028 | -0.073 | 0.017 | -0.044 | 0.075 | 0.138 | 0.003 | 0.082 | 0.069 | -0.048 | 0.033 | 0 | 0.046 | 0.012 | -0.015 |
| ATP12A isoform 2 (UniProt P54707) | 0.013 | 0.009 | -0.033 | -0.031 | -0.036 | 0.162 | -0.005 | -0.03 | -0.02 | 0.086 | -0.001 | -0.006 | 0 | 0.005 | -0.132 | -0.03 | -0.072 | -0.021 | -0.009 | 0.015 |
| ACSF3 (UniProt Q4G176) | 0.05 | -0.088 | -0.129 | -0.004 | -0.063 | -0.138 | 0.077 | 0.011 | -0.061 | 0.023 | -0.002 | 0.038 | 0.007 | 0.023 | -0.005 | 0.029 | 0.003 | 0.008 | -0.022 | 0.051 |
| AARS2 (UniProt Q5JTZ9) | 0 | -0.025 | -0.025 | -0.011 | -0.099 | -0.15 | -0.013 | 0.006 | 0.002 | 0.048 | -0.003 | -0.047 | 0.017 | 0.079 | -0.015 | 0.045 | 0.04 | 0.049 | 0.05 | 0.058 |
| ATG9A (UniProt Q7Z3C6) | 0 | 0.081 | -0.091 | -0.023 | -0.056 | -0.176 | 0.06 | 0.015 | -0.003 | 0.038 | -0.019 | -0.017 | 0.038 | 0.008 | -0.018 | -0.006 | 0.019 | 0.007 | 0.019 | 0.045 |
| AGPAT3 isoform 3 (UniProt Q9NRZ7) | 0.012 | 0 | -0.024 | -0.02 | -0.001 | -0.071 | -0.001 | 0.034 | -0.011 | 0.03 | 0.019 | 0 | 0.016 | 0.003 | -0.076 | -0.001 | 0.043 | -0.039 | 0.008 | 0.057 |
| BZW2 (UniProt Q9Y6E2) | 0.04 | -0.043 | 0 | -0.016 | -0.121 | -0.163 | -0.003 | -0.011 | -0.005 | 0.014 | 0.009 | -0.007 | 0.043 | 0.062 | -0.034 | 0.012 | 0.058 | -0.025 | 0.011 | 0.044 |
| ATP6V0A1 isoform 3 (UniProt Q93050) | -0.068 | 0 | -0.033 | 0.087 | 0.019 | -0.463 (active) | 0.125 | 0.198 | 0.067 | 0.011 | 0.038 | -0.034 | -0.006 | -0.051 | 0.198 | 0.017 | 0 | 0.032 | 0.031 | 0.006 |
| BRIX1 (UniProt Q8TDN6) | -0.1 | -0.011 | 0.021 | 0.133 | 0.091 | 0.137 | 0.041 | 0.361 | -0.051 | -1.43 (active) | 0.038 | -0.061 | -0.09 | -0.134 | 0.37 | -0.11 | 0.008 | 0.159 | 0.15 | -0.197 |
| ATAD3A isoform 2 (UniProt Q9NVI7) | -0.005 | 0.08 | -0.075 | 0.009 | -0.023 | -0.468 (active) | 0.075 | 0.082 | 0 | 0.096 | -0.04 | 0.005 | 0.007 | 0.017 | 0.207 | 0.033 | 0.052 | 0 | 0.045 | 0.009 |
